Eight compounds from PubChem BioAssay (NCI) can be followed below.

Molecules are shown by their SMILES. About 83,000 compounds went through this panel and 20% of them were active in at least one assay; those are over-represented in the sample as a whole.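 Interpretation: 100, growth as untreated; towards 0, rising growth inhibition; 0, no net growth; 0 to -100, cell death. Compounds scoring below 10 were considered active.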 Unmarked numbers belong to inactive results. Activity calls are given as the source filed them.

Holding throughout (experiment): NCI-60 one-dose screen, 48 h (100 = growth as untreated, 0 = no growth, -100 = all killed)
What all share (conditions): 10 µM unless noted

Experiment [1] concerns NCI-H23 lung.
In experiment [2] the test system is NCI-H226 lung.
In experiment [3] the test system is HOP-62 NSCLC.
Experiment [4] relates to NCI-H460 lung.
The subject of experiment [5] is HOP-92 NSCLC.
Experiment [6] deals with NCI-H522 lung.
Experiment [7] deals with A549/ATCC NSCLC.
For experiment [8], the system named is 786-0 renal.
The test system of experiment [9] is COLO 205 colon.
The subject of experiment [10] is DU-145 prostate.
The test system of experiment [11] is K-562 leukemia.
In experiment [12] the test system is MALME-3M melanoma.
In experiment [13] the test system is MDA-MB-231 breast.
Experiment [14] has as its system RXF 393 renal.
For experiment [15], the system named is SF-268 CNS.
The subject of experiment [16] is SF-295 CNS.
Experiment [17] concerns SF-539 CNS.
Experiment [18] relates to UACC-257 melanoma.
The test system of experiment [19] is M14 melanoma.
Experiment [20] concerns NCI-H322M lung.

For the compound `COc1cc2nc(Cl)nc(Nc3cccc(C(=O)/C=C/c4ccccc4)c3)c2cc1OC`, the growth in [1] is 68.6%; in experiment [2], 66.1%; in [3], 70.1%; in experiment [4] it was 89%; in experiment [5], 82.2%; in experiment [6], 56.9%. Besides, the growth in experiment [7] was 74.5%; in experiment [8] it was 52.7%; in experiment [9], 62.9%; in experiment [10] it was 87.7%; in experiment [11] it was 9.16% (active); in [12] it was 78%. Further, the growth was 67.6% in [13]; 68.4% in experiment [14]; 85.9% in experiment [15]; 69.5% in [16]; 2.74% (active) in experiment [17]; 96.5% in experiment [18]. In experiment [19], the growth was 51.2%.
Take `NC(=O)[C@@H]1CC2CCC1C2` (stereo not given in full): the growth in experiment [1] was 113%; in [2] it was 103%; in experiment [3], 103%; in experiment [4], 97.2%; in experiment [5], 71.1%; in experiment [6], 108%. Besides, the growth is 110% in experiment [7]; 101% in experiment [8]; 107% in [9]; 50.4% in experiment [10]; 45.5% in [11]; 101% in experiment [12]. For the same compound, the growth was 123% in experiment [13]; 110% in [14]; 91.9% in [17]; 111% in [18]; 118% in [19].
Consider `Fc1ccc(Nc2nc(Nc3ccc(-c4nc5ccccc5[nH]4)cc3)nc(N3CCCC3)n2)cc1`, for which the growth in experiment [1] was 75.1%; in [2], 79.9%; in [3], 78.6%; in experiment [4] it was 70.4%; in [5] it was 64.4%; in [6], 78.8%. Also, the growth in experiment [7] was 61.2%; in experiment [8], 85.2%; in experiment [9], 86%; in experiment [10] it was 93.3%; in experiment [11], -38.8% (active); in [12], 85.7%. The growth in experiment [13] is 61.6%; in experiment [14], 77.8%; in [15], 91.2%; in experiment [16], 90.9%; in experiment [17], 81.6%; in experiment [19], -58.3% (active).
For the compound `COc1ccc(CCN2C(=O)C(C)(C)SC2=S)cc1OC`, the growth in [1] was 101%; in experiment [2], 105%; in experiment [3] it was 103%; in experiment [4], 105%; in [5] it was 102%; in [6], 93.8%. Also, the growth in [7] is 101%; in experiment [8], 102%; in experiment [9] it was 111%; in experiment [10] it was 98.8%; in experiment [11], 100%; in experiment [12], 96.2%. Further, the growth in [13] was 97.5%; in [14] it was 109%; in [15], 94.7%; in [16], 96.8%; in [17] it was 105%; in experiment [18], 98.9%. Besides, in experiment [19], the growth is 98.4%.
On to `NC1(N)C=CC2=C(C=C1)C1(N)C3=C(C=CC(N)(N)C=C3)N2C2(N)C3=C(C=CC(N)(N)C=C3)N1C1=C2C=CC(N)(N)C=C1`, for which the growth in [1] is 79.5%; in experiment [2], 97.7%; in [3], 89.8%; in [4], 94.6%; in experiment [5], 70.3%; in experiment [6], 28.4%. Further, the growth is 88.8% in experiment [7]; 84.3% in experiment [8]; 104% in experiment [9]; 97% in experiment [10]; 81.7% in [11]; 103% in experiment [12]. The growth was 67.3% in experiment [13]; 104% in [14]; 86.8% in [15]; 73.4% in experiment [17]; 89.7% in experiment [18]; 94.5% in [19].
`C=C1C(=O)O[C@H]2[C@H]1CC/C(COC(=O)NCc1cc3ccccc3[nH]1)=C\CC[C@@]1(C)O[C@@H]21`: the growth was 35.8% in experiment [1]; 64.5% in experiment [2]; 58.3% in experiment [3]; 55.3% in [4]; -14.3% (active) in [5]; -84.4% (active) in experiment [6]. For the same compound, the growth in [7] was 77.4%; in [8], -84.5% (active); in [9], -52.2% (active); in [10], 1.16% (active); in [11], -5.26% (active); in [12] it was -59.4% (active). Moreover, the growth in experiment [13] is -42.5% (active); in experiment [14] it was -86.2% (active); in experiment [15], 59.3%; in experiment [16] it was 90.1%; in [17], -46.2% (active); in experiment [18] it was 46.2%. In addition, in experiment [19], the growth was -27.9% (active).
As to `CCCCCCCC(=O)SCC/C=C/[C@@H]1CC(=O)NCc2cccc(n2)CN(Cc2ccc(Cl)cc2)CC(=O)N[C@@H](C(C)C)C(=O)O1`, the growth in [1] is 19.5%; in experiment [2], 16.1%; in [3], 8.04% (active); in experiment [4] it was 11.9%; in experiment [5], -16.5% (active); in experiment [6], 29.6%. Moreover, the growth in [7] is 2.92% (active); in [8], 14.4%; in [9], -40.4% (active); in experiment [10], 20.6%; in experiment [11] it was 9.09% (active); in experiment [12], 25.1%. The growth was -1.33% (active) in experiment [13]; -20.4% (active) in experiment [14]; 18% in [15]; -68.2% (active) in experiment [16]; 14.7% in experiment [17]; 8.96% (active) in [19].
With `O=C(NO)c1ccc(Cn2c(=O)n(-c3ccccc3)c(=O)c3ccccc32)cc1`, the growth is -38.7% (active) in experiment [1]; 41.3% in experiment [2]; 38.8% in experiment [20]; 29.3% in experiment [3]; 48.4% in experiment [5]; -21.7% (active) in experiment [6]. Also, the growth in [7] was 37.7%; in experiment [8], 71%; in experiment [9], -62.4% (active); in experiment [10] it was 21.9%; in [11] it was 3.42% (active); in experiment [13], 55.1%. The growth in [14] is -13.1% (active); in experiment [15], 43.9%; in experiment [16] it was 13.6%; in [17], -8.95% (active); in experiment [19], 2.72% (active).
